In PubChem BioAssay AID1025 (Sanford-Burnham Center for Chemical Genomics, 2008) one finds activation factor data, which are given here for 25 compounds.

Screen size: about 96,000 compounds; fewer than 10 were called active. These entries were drawn from the full list. A number with no mark means an inactive call.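 The calls were made as follows: active = activation factor of at least 2 at 5 µM in the primary screen; inactive = the rest.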

For the assay, the target named is Cytochrome P450 2C19 (Homo sapiens) (UniProt P33261). Briefly: human CYP2C19 activators, primary screen, biochemical, luminescence (AID 1025).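 Also: 0 = wells with 2.5 mM tranylcypromine and 1 = vehicle-only wells.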 Particulars: recombinant CYP2C19, luciferin-H EGE luminescence; at 5 µM; hits give high values; 0 = fully inhibited enzyme, 1 = untreated enzyme.
Cytochrome P450 2C19 (Homo sapiens), sequence (P33261 whole entry, looked up): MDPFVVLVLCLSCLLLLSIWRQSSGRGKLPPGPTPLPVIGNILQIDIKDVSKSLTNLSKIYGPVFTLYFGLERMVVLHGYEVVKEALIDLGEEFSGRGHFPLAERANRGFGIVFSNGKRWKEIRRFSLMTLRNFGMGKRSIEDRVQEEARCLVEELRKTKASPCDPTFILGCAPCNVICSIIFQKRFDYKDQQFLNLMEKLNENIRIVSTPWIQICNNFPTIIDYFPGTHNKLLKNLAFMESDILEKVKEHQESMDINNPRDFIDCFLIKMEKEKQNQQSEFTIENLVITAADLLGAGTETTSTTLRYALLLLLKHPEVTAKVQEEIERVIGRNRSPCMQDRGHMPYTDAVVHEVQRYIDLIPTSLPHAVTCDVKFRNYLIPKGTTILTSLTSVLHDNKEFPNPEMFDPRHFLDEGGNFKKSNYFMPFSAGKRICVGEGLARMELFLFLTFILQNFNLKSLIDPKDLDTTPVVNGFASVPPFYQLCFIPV
Consider `CCc1ccc(CNC(=O)C2CCCN(c3nc4ccccc4o3)C2)cc1` (stereo not given), for which the activation factor was 0.3.

For `CCn1cc(C(=O)N/N=C(/C)c2ccc(F)cc2)c(=O)c2cc(F)c(N3CCCC3)cc21`, the activation factor is 0.6.

With `O=C(Nc1cccc(-c2nc3ncccc3o2)c1)c1ccco1`, the activation factor is 0.9.

Turning to `COc1ccccc1NC(=O)[C@H](COCc1ccccc1)NC(=O)OC(C)(C)C`, the activation factor is 0.5.

In the case of `CN=C1SC(CC(=O)Nc2ccc(C(=O)O)cc2)C(=O)N1C` (stereo not given), the activation factor was 1.

For `O=C(c1ccco1)N1CCN(C(=O)C2CCCN(S(=O)(=O)c3cccc4nsnc34)C2)CC1` (stereo not given), the activation factor was 1.

With `COc1ccc(NC(=O)Cn2c(-c3ccc(OC)cc3)cn(-c3ccc(C)cc3)c2=O)cc1`, the activation factor is 1.

As to `O=C(N/N=C/c1ccc(O)cc1)/C(=C/c1ccc([N+](=O)[O-])cc1)NC(=O)c1ccccc1`, the activation factor is 0.9.

As for `CSc1ccc(C#N)cc1NC(=O)c1cccc(Cl)c1`, the activation factor is 0.8.

`Cc1ccc(S(=O)(=O)N(CC(=O)NCCSC2CCCCC2)c2ccccc2F)cc1`: the activation factor is 1.

For `CC(c1ccco1)N(C(=O)COc1ccccc1[N+](=O)[O-])c1ccccn1` (stereo not given), the activation factor was 0.6.

As for `C=CCn1c(SCC(=O)NCc2ccccc2)nnc1-c1cc(Br)ccc1O`, the activation factor is 0.1.

With `O=C(Nc1nccs1)c1cc(S(=O)(=O)N2CCOCC2)c(Cl)cc1Cl`, the activation factor is 0.9.

For `CC(C)CCOc1ccc(C(=O)C[N+]2(C)CCOCC2)cc1`, the activation factor was 0.9.

`O=C(N/N=C/C=C/c1ccccc1)C1CC1(c1ccccc1)c1ccccc1` (stereo not given): the activation factor is 1.2.

Take `COCCNC(=O)COc1ccccc1C`: the activation factor was 1.

As for `COc1ccccc1NC(=O)COc1ccc(C(=O)OCC(=O)N(C(C)C)C(C)C)cc1OC`, the activation factor was 0.4.

Turning to `CCCN1Cc2cccc(C(=O)Nc3ccc(S(=O)(=O)N4CCCCCC4)cc3)c2C1=O`, the activation factor was 0.8.

Regarding `Cc1cccc(C)c1-n1c(C)cc(/C=C2\C(=O)NN(c3ccccc3)C2=O)c1C`, the activation factor is 0.6.

On to `Cc1ccc(SCCC(=O)OCC(=O)Nc2ncc(Cl)cc2Cl)cc1`, for which the activation factor is 0.8.

In the case of `COc1ccc(NCc2nnc(SCc3ccccc3)n2-c2ccc(OC)cc2)cc1`, the activation factor is 0.1.

For the compound `COc1ccc(-c2cc3nc(C)c(CCC(=O)NC(C)CCc4ccco4)c(C)n3n2)c(OC)c1` (stereo not given), the activation factor is 0.7.

As to `O=C(COc1cc(Cl)c(Cl)cc1Cl)NC(=O)NC1CCCC1`, the activation factor is 1.1.

As to `CCCCCN1CC(O)=C(c2nc(-c3ccc(Cl)cc3)cs2)C1=N`, the activation factor was 0.9.

On to `Cc1ccc(-n2c(SCC(=O)NCc3ccc4c(c3)OCO4)nnc2-c2cccnc2)c(C)c1`, for which the activation factor is 0.7.
